In the supplement of paper PMC10981050:
“And” between values parts separate entries of the source, which are not always exact repeats. Equal entries are not always repeated. Structures can show the parent of a compound that is named as a salt.

Assays:
Assay in all cases: cell viability relative to vehicle control; higher = less cytotoxic
Conditions in all cases: 10 µM
K562 = test system: K562
Procedure, shortened: (§1)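 Each screen used CRISPR-edited mutant and wild-type clones from four leukaemia lines. Compounds were acoustically dispensed at a single 10 µM dose, and CellTiter-Glo luminescence was read after 48 h with the supernatant first removed. Viability was analysed in Genedata Screener and given as percent of the on-plate vehicle control.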

MARIMO = test system: MARIMO
Procedure, shortened: as §1

MOLM14 = test system: MOLM14
Procedure, shortened: as §1

OCI-AML2 = test system: OCI-AML2
Procedure, shortened: as §1

Structure (SMILES) | cell viability (K562; SRSF2 genotype: SRSF2 P95H/wt) | cell viability (K562; SRSF2 genotype: SRSF2 wt/wt) [%] | cell viability (MARIMO; SRSF2 genotype: SRSF2 P95H/wt) [%] | cell viability (MARIMO; SRSF2 genotype: SRSF2 wt/wt) [%] | cell viability (MOLM14; SRSF2 genotype: SRSF2 P95H/wt) [%] | cell viability (MOLM14; SRSF2 genotype: SRSF2 wt/wt) [%] | cell viability (OCI-AML2; SRSF2 genotype: P95H/wt) [%] | cell viability (OCI-AML2; SRSF2 genotype: wt/wt) [%]
CC1(C)Cc2c(sc(NC(=O)c3ccn[nH]3)c2C(N)=O)C(C)(C)O1 | 103% and 101% | 109 | 96.6 | 93.3 | 110 | 102 | 101 | 104
CCN(CC)CCOc1ccc(C(=C(Cl)c2ccccc2)c2ccccc2)cc1 [Clomifene citrate (Serophene)] | 37.2% and 36.3% | 62.6 | 57.2 | 61.7 | 50.8 | 60.9 | 54.5 | 52.3
C[C@@H](OC[C@@]1(c2ccccc2)CC[C@]2(CCC(=O)N2)CN1)c1cc(C(F)(F)F)cc(C(F)(F)F)c1 [Rolapitant] | 54% and 72.1% | 68.8 | 52.3 | 48.8 | 54.5 | 44.5 | 45.2 | 39.1
CC(C)OC(=O)C(C)(C)Oc1ccc(C(=O)c2ccc(Cl)cc2)cc1 [Fenofibrate (Tricor, Trilipix)] | 80.4% and 86.4% | 85.1 | 79.2 | 81.2 | 93.7 | 98.5 | 67.1 | 82.8
COc1ccc([C@@H]2Sc3ccccc3N(CCN(C)C)C(=O)[C@@H]2OC(C)=O)cc1 [Diltiazem HCl] | 99.8% and 95.7% | 91.9 | 98 | 98.1 | 99.3 | 98.7 | 94.1 | 99.1
CCCC(CCC)C(=O)O [Divalproex sodium] | 105% and 102% | 103 | 101 | 111 | 105 | 105 | 93.3 | 108
Cc1cc(O)cc(OC2OC(CO)C(O)C(O)C2O)c1 (stereo not drawn) [Orcinol glucoside] | 104% and 100% | 101 | 97.5 | 104 | 102 | 106 | 108 | 95.4
C/C=C(/C)C(=O)OC(C)(C)[C@@H]1Cc2c(ccc3ccc(=O)oc23)O1 [Columbianadin] | 99.8% and 97.1% | 99.2 | 87.8 | 86.5 | 102 | 98.4 | 72.8 | 77.5
CC12CC3CC(C)(C1)CC(N)(C3)C2 [Memantine hydrochloride (Namenda)] | 101% and 93.1% | 93.6 | 88.7 | 98.8 | 89.7 | 101 | 90.3 | 103
C[C@H](N=C(NC#N)Nc1cccc2ncccc12)c1ccccc1 | 99.3% and 100% | 97 | 104 | 107 | 97.6 | 98.4 | 108 | 112
Cn1ccnc1S [Methimazole (Tapazole, Northyx)] | 101% and 94.7% | 95.5 | 99.3 | 99.8 | 97.7 | 97.6 | 93.2 | 100
NN1CC(=O)NC1=O [1-Aminohydantoin Hydrochloride] | 103% | 97.1 | 99.8 | 106 | 97.1 | 101 | 89.2 | 106
CN1C(C(=O)Nc2ccccn2)=C(O)c2ccccc2S1(=O)=O [Piroxicam (Feldene)] | 99.5% and 103% | 100 | 97.3 | 106 | 97.6 | 105 | 104 | 105
CN1CCN(CCCNc2ncc(Cl)c(-c3cc4c(C(=O)NC5CC5)cccc4s3)n2)CC1 | 97.4% and 98.7% | 93.2 | 81.4 | 85.8 | 58.8 | 79.9 | 68.8 | 72.7
CC(C)n1ncnc1-c1cn2c(n1)-c1ccc(O[C@@H](C)C(N)=O)cc1OCC2 | 103% and 99.5% | 105 | 48.3 | 46.3 | 50.9 | 62.9 | 18.5 | 34.3
CN(C)CCc1c[nH]c2ccc(C[C@H]3COC(=O)N3)cc12 [Zolmitriptan (Zomig)] | 96.7% and 103% | 104 | 107 | 102 | 99.4 | 104 | 108 | 101
CCC1CC(=Cc2cccnc2)C(=O)C(=Cc2cccnc2)C1 (stereo not drawn) | 21.1% and 19.7% | 17.9 | 0.77 | 0.8 | 0.49 | 0.29 | 0.25 | 0.31
CC1CNc2c(cccc2S(=O)(=O)N[C@@H](CCCNC(=N)N)C(=O)N2CC[C@@H](C)C[C@@H]2C(=O)O)C1 (stereo partly drawn) [Argatroban Monohydrate] | 103% and 94.3% | 96.2 | 96.9 | 103 | 97.8 | 106 | 93.6 | 94
CO[C@@H](C(=O)N1Cc2[nH]nc(NC(=O)c3ccc(N4CCN(C)CC4)cc3)c2C1)c1ccccc1 | 40.2% and 48.7% | 34.3 | 63.3 | 69.4 | 14.3 | 12.9 | 6.56 | 19.3
O=c1c(-c2ccc(O[C@@H]3O[C@H](CO)[C@@H](O)[C@H](O)[C@H]3O)cc2)coc2cc(O)cc(O)c12 [Sophoricoside] | 104% and 106% | 116 | 106 | 103 | 100 | 104 | 109 | 105
CCCCNC(=O)NS(=O)(=O)c1ccc(C)cc1 [Tolbutamide] | 98% and 102% | 102 | 105 | 116 | 102 | 105 | 101 | 110
